Tests used:
[1] = target: T1, Serine/threonine-protein kinase Nek1 (Homo sapiens) (UniProt Q96PY6); settings: at 0.1 µM
T1 sequence (whole entry): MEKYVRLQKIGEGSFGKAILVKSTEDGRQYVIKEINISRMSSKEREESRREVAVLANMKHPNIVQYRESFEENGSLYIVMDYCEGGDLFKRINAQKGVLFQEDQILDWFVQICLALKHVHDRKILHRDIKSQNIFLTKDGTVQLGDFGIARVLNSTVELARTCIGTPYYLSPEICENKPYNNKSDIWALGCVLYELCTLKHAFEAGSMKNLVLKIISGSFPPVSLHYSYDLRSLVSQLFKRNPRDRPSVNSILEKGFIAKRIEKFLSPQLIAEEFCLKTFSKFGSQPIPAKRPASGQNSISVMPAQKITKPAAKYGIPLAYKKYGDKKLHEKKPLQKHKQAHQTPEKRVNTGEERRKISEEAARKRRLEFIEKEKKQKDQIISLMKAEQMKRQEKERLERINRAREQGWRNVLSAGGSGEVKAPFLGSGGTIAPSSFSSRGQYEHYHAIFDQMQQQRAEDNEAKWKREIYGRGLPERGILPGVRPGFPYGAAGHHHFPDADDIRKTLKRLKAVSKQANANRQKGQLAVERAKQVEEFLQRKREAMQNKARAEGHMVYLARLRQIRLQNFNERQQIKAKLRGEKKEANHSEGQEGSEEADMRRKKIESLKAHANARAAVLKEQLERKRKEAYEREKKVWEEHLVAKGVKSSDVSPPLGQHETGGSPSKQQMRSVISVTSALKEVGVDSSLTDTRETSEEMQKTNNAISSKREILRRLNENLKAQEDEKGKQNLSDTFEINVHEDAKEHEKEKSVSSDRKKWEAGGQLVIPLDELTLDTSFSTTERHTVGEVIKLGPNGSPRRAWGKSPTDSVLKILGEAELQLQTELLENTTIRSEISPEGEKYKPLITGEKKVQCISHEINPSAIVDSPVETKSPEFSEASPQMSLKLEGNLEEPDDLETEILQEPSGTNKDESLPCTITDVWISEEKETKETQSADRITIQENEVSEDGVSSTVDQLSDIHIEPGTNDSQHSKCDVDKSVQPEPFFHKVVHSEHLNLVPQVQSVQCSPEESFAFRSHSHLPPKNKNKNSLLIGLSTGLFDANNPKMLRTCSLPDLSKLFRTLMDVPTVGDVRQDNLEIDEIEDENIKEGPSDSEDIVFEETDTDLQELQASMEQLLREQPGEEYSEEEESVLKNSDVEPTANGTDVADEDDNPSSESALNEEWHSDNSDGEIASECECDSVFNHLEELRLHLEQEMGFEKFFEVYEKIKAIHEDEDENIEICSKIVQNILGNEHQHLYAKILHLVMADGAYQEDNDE

[2] = target: T1, Serine/threonine-protein kinase Nek1 (Homo sapiens); settings: at 1 µM
[3] = target: T2, Serine/threonine-protein kinase Nek2 (Homo sapiens) (UniProt P51955); settings: at 0.1 µM
T2 sequence (whole entry): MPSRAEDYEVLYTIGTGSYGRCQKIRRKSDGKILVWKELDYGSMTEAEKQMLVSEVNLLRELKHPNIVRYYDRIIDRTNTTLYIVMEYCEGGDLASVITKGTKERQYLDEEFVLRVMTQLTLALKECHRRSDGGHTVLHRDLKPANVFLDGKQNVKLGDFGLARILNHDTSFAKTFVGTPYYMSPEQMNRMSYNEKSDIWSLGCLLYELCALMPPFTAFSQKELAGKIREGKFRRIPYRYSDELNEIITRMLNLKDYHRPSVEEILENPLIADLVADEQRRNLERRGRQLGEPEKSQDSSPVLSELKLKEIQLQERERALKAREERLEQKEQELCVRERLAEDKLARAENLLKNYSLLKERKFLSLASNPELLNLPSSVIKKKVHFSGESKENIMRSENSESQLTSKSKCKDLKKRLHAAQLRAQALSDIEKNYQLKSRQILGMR

[4] = target: T2, Serine/threonine-protein kinase Nek2 (Homo sapiens); settings: at 1 µM
[5] = target: Serine/threonine-protein kinase Nek6 (Homo sapiens) (UniProt Q9HC98); settings: at 0.1 µM
[6] = target: Serine/threonine-protein kinase Nek6 (Homo sapiens) (UniProt Q9HC98); settings: at 1 µM
[7] = target: Serine/threonine-protein kinase Nek7 (Homo sapiens) (UniProt Q8TDX7); settings: at 0.1 µM
[8] = target: Serine/threonine-protein kinase Nek7 (Homo sapiens) (UniProt Q8TDX7); settings: at 1 µM
[9] = target: T3, Serine/threonine-protein kinase Nek9 (Homo sapiens) (UniProt Q8TD19); settings: at 0.1 µM
T3 sequence (whole entry): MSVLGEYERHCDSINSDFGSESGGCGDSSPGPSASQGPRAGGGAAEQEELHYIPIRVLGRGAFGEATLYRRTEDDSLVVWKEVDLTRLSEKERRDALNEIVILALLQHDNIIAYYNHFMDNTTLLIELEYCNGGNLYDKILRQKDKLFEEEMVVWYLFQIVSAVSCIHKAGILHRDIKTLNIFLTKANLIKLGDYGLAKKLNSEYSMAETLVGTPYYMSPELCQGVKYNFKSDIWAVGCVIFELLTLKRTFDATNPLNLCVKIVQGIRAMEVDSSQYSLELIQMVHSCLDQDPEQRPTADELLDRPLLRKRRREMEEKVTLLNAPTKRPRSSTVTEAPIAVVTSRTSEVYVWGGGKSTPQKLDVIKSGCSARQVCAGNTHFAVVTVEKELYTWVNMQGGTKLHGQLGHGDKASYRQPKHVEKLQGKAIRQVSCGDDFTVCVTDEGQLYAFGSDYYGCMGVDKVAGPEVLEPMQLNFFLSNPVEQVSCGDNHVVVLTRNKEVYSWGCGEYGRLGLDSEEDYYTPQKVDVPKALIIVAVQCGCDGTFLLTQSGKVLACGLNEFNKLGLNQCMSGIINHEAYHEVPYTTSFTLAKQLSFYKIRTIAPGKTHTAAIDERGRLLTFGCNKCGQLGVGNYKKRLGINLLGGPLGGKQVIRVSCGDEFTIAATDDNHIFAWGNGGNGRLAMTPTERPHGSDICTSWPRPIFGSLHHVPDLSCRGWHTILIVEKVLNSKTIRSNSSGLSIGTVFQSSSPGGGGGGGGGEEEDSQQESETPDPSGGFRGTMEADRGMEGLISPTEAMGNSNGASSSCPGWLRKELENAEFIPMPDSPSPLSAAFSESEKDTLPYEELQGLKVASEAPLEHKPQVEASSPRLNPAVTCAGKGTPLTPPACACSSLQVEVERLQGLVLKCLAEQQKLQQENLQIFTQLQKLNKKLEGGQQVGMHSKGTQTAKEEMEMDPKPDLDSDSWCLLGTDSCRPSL

[10] = target: T3, Serine/threonine-protein kinase Nek9 (Homo sapiens); settings: at 1 µM
[11] = target: Serine/threonine-protein kinase PLK1 (Homo sapiens) (UniProt P53350); settings: at 0.1 µM
[12] = target: Serine/threonine-protein kinase PLK1 (Homo sapiens) (UniProt P53350); settings: at 1 µM
[13] = target: T4, Dual specificity protein kinase TTK (Homo sapiens) (UniProt P33981); settings: at 0.1 µM
T4 sequence (whole entry): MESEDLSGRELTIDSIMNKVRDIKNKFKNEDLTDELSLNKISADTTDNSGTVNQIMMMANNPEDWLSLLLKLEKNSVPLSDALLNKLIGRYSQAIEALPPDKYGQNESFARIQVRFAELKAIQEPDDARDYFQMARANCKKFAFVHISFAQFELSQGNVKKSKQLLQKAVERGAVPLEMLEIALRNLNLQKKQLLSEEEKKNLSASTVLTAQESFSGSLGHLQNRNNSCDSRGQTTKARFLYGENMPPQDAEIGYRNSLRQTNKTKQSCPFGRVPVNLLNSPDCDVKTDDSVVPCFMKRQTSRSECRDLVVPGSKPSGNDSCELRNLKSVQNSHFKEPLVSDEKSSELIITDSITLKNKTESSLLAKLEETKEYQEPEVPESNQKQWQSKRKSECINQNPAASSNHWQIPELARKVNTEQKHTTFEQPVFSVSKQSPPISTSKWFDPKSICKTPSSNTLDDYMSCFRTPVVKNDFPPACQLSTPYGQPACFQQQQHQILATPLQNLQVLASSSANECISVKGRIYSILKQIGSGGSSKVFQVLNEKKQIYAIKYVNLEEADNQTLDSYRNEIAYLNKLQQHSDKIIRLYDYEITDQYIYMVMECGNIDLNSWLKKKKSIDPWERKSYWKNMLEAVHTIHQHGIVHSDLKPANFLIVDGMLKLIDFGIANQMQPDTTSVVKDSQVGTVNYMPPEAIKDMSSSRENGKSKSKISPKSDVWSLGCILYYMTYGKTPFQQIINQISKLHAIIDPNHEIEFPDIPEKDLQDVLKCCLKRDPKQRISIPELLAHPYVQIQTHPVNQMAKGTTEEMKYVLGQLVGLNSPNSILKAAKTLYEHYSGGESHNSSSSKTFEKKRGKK

[14] = system: T5, Receptor-type tyrosine-protein kinase FLT3 (Homo sapiens), P36888 [D835Y]; settings: at 1 µM
T5 sequence (whole entry): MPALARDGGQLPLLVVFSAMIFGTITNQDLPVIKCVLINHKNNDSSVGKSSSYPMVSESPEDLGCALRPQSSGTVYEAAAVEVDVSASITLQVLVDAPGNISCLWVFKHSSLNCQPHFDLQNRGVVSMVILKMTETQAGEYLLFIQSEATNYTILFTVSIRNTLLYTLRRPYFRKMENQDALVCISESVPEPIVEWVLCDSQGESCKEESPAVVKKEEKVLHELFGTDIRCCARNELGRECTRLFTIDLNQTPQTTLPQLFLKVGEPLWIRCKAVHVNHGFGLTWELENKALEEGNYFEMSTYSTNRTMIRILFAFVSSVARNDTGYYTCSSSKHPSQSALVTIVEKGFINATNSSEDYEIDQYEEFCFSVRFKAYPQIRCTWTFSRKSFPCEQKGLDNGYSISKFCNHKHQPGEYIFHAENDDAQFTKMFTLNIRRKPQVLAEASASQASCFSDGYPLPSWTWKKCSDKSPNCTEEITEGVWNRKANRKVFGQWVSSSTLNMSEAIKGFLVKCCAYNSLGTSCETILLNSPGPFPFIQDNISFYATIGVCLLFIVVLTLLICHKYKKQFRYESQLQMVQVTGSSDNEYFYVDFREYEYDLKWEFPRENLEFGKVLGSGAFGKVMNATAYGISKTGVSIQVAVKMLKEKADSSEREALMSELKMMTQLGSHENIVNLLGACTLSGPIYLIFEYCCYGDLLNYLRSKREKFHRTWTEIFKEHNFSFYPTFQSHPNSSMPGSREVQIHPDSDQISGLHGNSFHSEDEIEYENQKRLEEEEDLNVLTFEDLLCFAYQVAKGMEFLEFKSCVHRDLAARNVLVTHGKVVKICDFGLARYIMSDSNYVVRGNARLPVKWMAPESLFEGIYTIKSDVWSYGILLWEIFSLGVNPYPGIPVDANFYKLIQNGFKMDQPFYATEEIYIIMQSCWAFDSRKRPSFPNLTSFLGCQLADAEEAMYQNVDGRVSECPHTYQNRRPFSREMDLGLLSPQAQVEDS

[15] = target: Vascular endothelial growth factor receptor 3 (Homo sapiens) (UniProt P35916); settings: at 0.1 µM
[16] = target: Vascular endothelial growth factor receptor 3 (Homo sapiens) (UniProt P35916); settings: at 1 µM
[17] = target: Macrophage colony-stimulating factor 1 receptor (Homo sapiens) (UniProt P07333); settings: at 0.1 µM
[18] = target: Macrophage colony-stimulating factor 1 receptor (Homo sapiens) (UniProt P07333); settings: at 1 µM
[19] = target: Tyrosine-protein kinase Fyn (Homo sapiens) (UniProt P06241); settings: at 0.1 µM
[20] = target: T6, Inhibitor of nuclear factor kappa-B kinase subunit epsilon (Homo sapiens) (UniProt Q14164); settings: at 1 µM;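 further: reported values are averaged percent inhibition figures against human IKKε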
T6 sequence (whole entry): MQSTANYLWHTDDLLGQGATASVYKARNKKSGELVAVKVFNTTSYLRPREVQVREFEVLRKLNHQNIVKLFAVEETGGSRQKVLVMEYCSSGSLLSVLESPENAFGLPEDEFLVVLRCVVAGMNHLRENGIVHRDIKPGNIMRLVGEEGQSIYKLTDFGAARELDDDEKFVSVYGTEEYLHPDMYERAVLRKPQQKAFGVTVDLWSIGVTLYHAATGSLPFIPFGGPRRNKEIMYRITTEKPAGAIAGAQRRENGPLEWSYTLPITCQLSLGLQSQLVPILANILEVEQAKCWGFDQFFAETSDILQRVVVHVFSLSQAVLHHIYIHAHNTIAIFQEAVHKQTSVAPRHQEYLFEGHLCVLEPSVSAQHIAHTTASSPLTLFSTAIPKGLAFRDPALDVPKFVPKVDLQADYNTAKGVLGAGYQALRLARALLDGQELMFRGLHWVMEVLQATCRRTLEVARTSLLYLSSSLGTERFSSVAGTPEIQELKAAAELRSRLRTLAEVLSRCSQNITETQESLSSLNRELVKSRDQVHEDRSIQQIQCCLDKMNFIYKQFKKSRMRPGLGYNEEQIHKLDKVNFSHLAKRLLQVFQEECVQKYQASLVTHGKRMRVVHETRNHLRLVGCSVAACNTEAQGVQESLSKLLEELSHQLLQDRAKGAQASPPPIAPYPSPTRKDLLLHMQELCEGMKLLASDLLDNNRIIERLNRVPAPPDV

Tyrosine-protein kinase Fyn (Homo sapiens), sequence (P06241 2-537 limits assumed): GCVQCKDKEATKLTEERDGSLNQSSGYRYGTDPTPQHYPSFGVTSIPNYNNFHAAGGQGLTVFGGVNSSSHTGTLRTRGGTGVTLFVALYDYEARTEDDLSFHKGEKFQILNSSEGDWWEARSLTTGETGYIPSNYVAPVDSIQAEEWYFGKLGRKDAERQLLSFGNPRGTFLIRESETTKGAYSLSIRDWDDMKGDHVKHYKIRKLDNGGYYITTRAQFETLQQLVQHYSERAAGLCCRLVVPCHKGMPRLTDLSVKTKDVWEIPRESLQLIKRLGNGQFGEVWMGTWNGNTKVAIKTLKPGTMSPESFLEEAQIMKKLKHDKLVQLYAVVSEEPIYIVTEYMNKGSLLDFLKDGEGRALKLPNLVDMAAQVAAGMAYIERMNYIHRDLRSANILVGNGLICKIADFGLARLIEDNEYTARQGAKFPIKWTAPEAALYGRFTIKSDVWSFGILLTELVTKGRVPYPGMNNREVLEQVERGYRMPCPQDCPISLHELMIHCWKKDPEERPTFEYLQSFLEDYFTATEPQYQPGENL
Vascular endothelial growth factor receptor 3 (Homo sapiens), sequence (P35916 whole entry): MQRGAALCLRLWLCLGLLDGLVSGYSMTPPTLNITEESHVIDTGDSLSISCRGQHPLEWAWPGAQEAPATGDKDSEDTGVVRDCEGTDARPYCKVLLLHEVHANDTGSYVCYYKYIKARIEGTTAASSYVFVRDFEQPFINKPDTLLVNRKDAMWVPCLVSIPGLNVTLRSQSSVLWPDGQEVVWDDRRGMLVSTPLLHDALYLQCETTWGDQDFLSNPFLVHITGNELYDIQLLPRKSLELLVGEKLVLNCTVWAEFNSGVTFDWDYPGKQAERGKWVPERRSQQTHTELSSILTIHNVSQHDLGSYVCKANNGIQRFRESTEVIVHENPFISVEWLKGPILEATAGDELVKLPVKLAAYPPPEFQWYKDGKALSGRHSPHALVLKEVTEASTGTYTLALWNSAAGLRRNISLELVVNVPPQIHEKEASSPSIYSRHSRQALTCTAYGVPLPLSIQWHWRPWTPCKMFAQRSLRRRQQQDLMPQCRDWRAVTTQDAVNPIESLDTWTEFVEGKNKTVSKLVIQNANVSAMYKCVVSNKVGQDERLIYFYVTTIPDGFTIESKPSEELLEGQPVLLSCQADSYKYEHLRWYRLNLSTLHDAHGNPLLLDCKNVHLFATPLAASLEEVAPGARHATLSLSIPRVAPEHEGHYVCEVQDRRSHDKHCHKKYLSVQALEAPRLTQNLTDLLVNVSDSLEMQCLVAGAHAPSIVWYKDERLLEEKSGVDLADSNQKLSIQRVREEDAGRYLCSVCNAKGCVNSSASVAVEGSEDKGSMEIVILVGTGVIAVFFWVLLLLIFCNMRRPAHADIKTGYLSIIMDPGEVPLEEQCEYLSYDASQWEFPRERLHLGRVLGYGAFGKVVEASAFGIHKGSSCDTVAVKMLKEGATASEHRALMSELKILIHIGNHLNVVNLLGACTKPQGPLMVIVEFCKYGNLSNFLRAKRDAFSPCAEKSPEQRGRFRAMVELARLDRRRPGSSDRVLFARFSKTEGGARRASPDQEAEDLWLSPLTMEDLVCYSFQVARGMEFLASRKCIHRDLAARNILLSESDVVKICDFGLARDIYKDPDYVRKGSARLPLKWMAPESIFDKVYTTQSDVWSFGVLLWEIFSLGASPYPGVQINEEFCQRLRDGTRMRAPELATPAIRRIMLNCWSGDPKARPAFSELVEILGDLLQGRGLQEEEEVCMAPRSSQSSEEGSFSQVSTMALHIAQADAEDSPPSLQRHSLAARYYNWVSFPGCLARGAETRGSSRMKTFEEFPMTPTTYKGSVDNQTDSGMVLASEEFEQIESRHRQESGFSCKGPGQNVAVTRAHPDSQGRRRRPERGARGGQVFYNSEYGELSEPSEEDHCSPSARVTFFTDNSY
Serine/threonine-protein kinase PLK1 (Homo sapiens), sequence (P53350 whole entry): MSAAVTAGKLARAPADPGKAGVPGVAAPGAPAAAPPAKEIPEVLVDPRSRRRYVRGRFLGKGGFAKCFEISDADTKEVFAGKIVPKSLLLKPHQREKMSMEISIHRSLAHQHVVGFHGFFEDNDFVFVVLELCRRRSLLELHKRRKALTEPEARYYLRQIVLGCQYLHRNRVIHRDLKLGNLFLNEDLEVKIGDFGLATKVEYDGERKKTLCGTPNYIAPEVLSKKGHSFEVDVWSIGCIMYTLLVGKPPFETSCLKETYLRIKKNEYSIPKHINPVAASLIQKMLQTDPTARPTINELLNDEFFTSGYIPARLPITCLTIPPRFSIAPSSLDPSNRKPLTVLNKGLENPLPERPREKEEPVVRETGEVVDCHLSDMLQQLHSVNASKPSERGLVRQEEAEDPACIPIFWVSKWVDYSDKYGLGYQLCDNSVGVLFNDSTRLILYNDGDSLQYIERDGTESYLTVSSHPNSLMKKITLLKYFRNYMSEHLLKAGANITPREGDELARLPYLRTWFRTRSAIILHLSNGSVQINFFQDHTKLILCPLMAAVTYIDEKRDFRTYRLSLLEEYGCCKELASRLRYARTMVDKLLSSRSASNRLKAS
Macrophage colony-stimulating factor 1 receptor (Homo sapiens), sequence (P07333 whole entry): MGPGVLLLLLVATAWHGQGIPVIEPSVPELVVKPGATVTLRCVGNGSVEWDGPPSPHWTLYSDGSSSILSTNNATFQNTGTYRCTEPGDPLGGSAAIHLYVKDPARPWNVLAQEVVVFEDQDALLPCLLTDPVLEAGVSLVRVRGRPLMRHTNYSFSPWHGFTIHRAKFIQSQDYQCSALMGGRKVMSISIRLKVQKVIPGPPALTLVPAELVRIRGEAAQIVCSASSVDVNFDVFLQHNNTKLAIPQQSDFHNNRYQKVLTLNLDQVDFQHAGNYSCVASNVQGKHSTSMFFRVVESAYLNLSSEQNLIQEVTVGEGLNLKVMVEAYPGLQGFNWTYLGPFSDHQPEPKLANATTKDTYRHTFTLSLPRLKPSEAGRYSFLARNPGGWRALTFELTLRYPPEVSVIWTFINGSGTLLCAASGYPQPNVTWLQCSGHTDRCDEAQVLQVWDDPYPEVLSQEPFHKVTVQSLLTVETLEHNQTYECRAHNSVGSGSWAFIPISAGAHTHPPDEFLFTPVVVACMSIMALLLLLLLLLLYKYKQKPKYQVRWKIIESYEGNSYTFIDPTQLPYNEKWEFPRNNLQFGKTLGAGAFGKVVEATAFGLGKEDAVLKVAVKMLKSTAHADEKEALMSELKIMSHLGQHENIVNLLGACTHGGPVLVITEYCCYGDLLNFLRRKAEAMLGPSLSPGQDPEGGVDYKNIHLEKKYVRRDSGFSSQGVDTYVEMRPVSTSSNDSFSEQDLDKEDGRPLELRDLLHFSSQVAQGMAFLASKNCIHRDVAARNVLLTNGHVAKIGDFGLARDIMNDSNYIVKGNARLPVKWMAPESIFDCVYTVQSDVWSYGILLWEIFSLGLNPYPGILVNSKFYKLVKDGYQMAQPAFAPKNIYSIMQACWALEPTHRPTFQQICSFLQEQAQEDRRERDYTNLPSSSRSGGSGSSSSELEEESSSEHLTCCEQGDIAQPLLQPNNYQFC
Serine/threonine-protein kinase Nek6 (Homo sapiens), sequence (Q9HC98 whole entry): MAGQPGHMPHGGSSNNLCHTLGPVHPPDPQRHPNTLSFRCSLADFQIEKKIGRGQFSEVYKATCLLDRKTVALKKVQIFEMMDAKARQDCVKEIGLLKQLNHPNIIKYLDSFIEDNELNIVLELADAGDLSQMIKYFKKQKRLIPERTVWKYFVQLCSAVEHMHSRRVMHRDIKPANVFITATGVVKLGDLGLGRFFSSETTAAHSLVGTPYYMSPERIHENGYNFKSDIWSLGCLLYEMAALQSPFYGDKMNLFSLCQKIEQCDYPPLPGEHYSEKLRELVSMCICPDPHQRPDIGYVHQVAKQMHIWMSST
Serine/threonine-protein kinase Nek7 (Homo sapiens), sequence (Q8TDX7 whole entry, looked up): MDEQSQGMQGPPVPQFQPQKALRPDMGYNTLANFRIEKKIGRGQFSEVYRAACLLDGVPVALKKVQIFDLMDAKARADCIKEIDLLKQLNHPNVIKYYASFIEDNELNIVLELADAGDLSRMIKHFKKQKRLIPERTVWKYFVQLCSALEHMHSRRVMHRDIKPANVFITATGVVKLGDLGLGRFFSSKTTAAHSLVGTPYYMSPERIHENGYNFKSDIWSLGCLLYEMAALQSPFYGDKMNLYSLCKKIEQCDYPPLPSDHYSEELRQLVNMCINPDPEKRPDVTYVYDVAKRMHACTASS

SMILES	inhibition [1]	inhibition [2]	inhibition [3]	inhibition [4]	inhibition [5]	inhibition [6]	inhibition [7]	inhibition [8]	inhibition [9]	inhibition [10]	inhibition [11]	inhibition [12]	inhibition [13]	inhibition [14]	inhibition [15]	inhibition [16]	inhibition [17]	inhibition [18]	inhibition [19]	inhibition [20]
CCc1nccc2c1nc(-c1nonc1N)n2CC	0.36%	1.55%	0.45%	0.31%	0.37%	0.82%	2.57%	1.72%	0.19%	2.52%	0.58%	1.55%	3.28%	-1.94%	-0.59%	3.19%	-0.59%	1.95%	2.96%	
Clc1ccc(CNc2nccc(-c3cnn4ncccc34)n2)cc1	0.32%	19.8%	0.93%	0.52%	3.94%	-1.91%	-2.2%	0.48%	-0.09%	-2.99%	2.4%	2.85%	0.13%	2.01%	-1.51%	1.12%	1.45%	10.5%	-1.29%	-0.99%
CN1CCN(CCCNc2nc3ccc(Oc4ccc(NC(=O)Nc5cc(C(F)(F)F)ccc5F)cc4)cc3[nH]2)CC1	1.41%	0.88%	0.71%	0.01%	3.67%	-2.03%	3.61%	0.94%	2.54%	-1.83%	1.78%	0.98%	1.87%	1.66%		-0.49%	3.57%	17.3%	-4.47%	-0.63%

Reference: ChEMBL document CHEMBL1961873, “Compounds: GSK PKIS; Assays: Nanosyn kinase panel” (2012)
